Laboratory results as given in PubChem BioAssay (NCI).
The panel holds about 79,000 compounds, 15% with a hit somewhere; the sample as a whole holds those more often. Active and inactive are the calls of the source. Rule as the data show it: active = growth inhibition above about 70%; inactive = the rest.

Experiments:
[1] = NCI Yeast Anticancer Drug Screen. Data for the rad52 strain (AID 147);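 also: 0% = growth of vehicle-treated control cultures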; conditions: S. cerevisiae rad52 mutant growth inhibition, hits give high values
Summary of the method: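 Screen used a yeast mutant impaired in DNA repair. After compound exposure, growth was measured. Values reflect inhibition compared with vehicle-treated cells.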

[2] = NCI Yeast Anticancer Drug Screen. Data for the wt1 strain (AID 149);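 also: 0% = growth of vehicle-treated wt1 cultures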; conditions: S. cerevisiae wt1 strain (SPY 50644) growth inhibition, hits give high values
Summary of the method: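 wt1 strain grown with compound or vehicle; inhibition taken from the growth difference.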

[3] = NCI Yeast Anticancer Drug Screen. Data for the rad50EPP+ strain (AID 151);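 also: 0% = growth of vehicle-treated control cultures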; conditions: S. cerevisiae rad50 mutant strain, hits give high values
Summary of the method: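 Exposing the rad50EPP+ strain to each compound, growth was compared with vehicle-only cultures to give inhibition.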

[4] = NCI Yeast Anticancer Drug Screen. Data for the mgt1 strain (AID 153); conditions: S. cerevisiae mgt1 mutant growth inhibition, hits give high values
Summary of the method: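 Genetically defined yeast (mgt1) treated with compound; inhibition of growth expressed against vehicle-treated controls.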

[5] = NCI Yeast Anticancer Drug Screen. Data for the rad50 strain (AID 155);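 also: 0% = growth of vehicle-only cultures of the same strain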; conditions: S. cerevisiae rad50 strain growth inhibition, hits give high values
Summary of the method: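 DNA repair mutant yeast, compound exposure, growth read-out; inhibition is taken relative to vehicle.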

[6] = NCI Yeast Anticancer Drug Screen. Data for the mec2-1 strain (AID 157); conditions: S. cerevisiae mec2-1 strain, hits give high values
Summary of the method: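 Readout is yeast growth inhibition, normalised to vehicle-treated controls, in the mec2-1 strain exposed to compound.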

[7] = NCI Yeast Anticancer Drug Screen. Data for the sgs1 mgt1 strain (AID 161);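 also: 0% = growth of cultures given vehicle only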; conditions: S. cerevisiae sgs1 mgt1 strain, hits give high values
Summary of the method: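 Growth of a repair-deficient yeast mutant was monitored after compound treatment and expressed as inhibition relative to vehicle-treated cultures.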

[8] = NCI Yeast Anticancer Drug Screen. Data for the CLN2oe strain (AID 163);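 also: 0% = growth of vehicle-only control cultures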; conditions: S. cerevisiae CLN2oe strain, hits give high values
Summary of the method: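 Values reflect how much compound exposure reduced yeast growth, referenced to vehicle-exposed cells. Assay organism is a strain with a defined genetic change affecting cell-cycle control.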

[9] = NCI Yeast Anticancer Drug Screen. Data for the cln2 rad14 strain (AID 165);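 also: 0% = growth equal to vehicle treated cultures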; conditions: S. cerevisiae cln2 rad14 strain, hits give high values
Summary of the method: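 Relative to vehicle controls, growth inhibition of compound-treated cln2 rad14 yeast was recorded.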

[10] = NCI Yeast Anticancer Drug Screen. Data for the bub3 strain (AID 167); conditions: S. cerevisiae bub3 mutant strain, hits give high values
Summary of the method: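 In this screen, a yeast mutant lacking normal mitotic checkpoint function is challenged with compound. Relative growth versus vehicle gives the inhibition value.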

[11] = NCI Yeast Anticancer Drug Screen. Data for the wt2 strain (AID 169);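 also: 0% = growth of vehicle-treated yeast cultures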; conditions: S. cerevisiae wt2 strain growth inhibition, hits give high values
Summary of the method: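 Values express reduction in yeast growth under compound treatment, referenced to vehicle-treated cells.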

[12] = NCI Yeast Anticancer Drug Screen. Data for the mlh1 strain (AID 171);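 also: 0% = growth of vehicle-treated control cultures of the same strain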; conditions: S. cerevisiae mlh1 strain growth inhibition, hits give high values
Summary of the method: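 Steps: expose the defined-mutant yeast strain to compound; expose a parallel culture to vehicle; measure growth; express compound effect as inhibition relative to the vehicle culture.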

[13] = NCI Yeast Anticancer Drug Screen. Data for the sgs1 strain (AID 173);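 also: 0% = growth of vehicle-only control cultures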; conditions: S. cerevisiae sgs1 mutant, hits give high values
Summary of the method: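 Treat defined-mutant yeast with compound; measure growth; calculate inhibition relative to vehicle-treated cells.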

[14] = NCI Yeast Anticancer Drug Screen. Data for the rad14 strain (AID 159);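 also: 0% = growth of vehicle-treated control cultures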; conditions: S. cerevisiae rad14 strain growth inhibition, hits give high values
Summary of the method: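 DNA repair-defective yeast, compound-exposed; % growth inhibition derived by comparison with vehicle-treated controls.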

[15] = NCI Yeast Anticancer Drug Screen. Data for the mlh1 rad18 strain (AID 175); conditions: S. cerevisiae mlh1 rad18 strain growth inhibition, hits give high values
Summary of the method: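 Test agents were incubated with a yeast strain of defined genotype (DNA damage repair defect). Inhibition of growth was derived by comparison with vehicle-exposed cultures.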

[16] = NCI Yeast Anticancer Drug Screen. Data for the rad18 strain (AID 177); conditions: S. cerevisiae rad18 mutant growth inhibition, hits give high values
Summary of the method: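 A genetically defined yeast mutant impaired in DNA damage repair was treated with test compounds, then its growth was measured against cultures receiving vehicle alone.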

[17] = at 5.0 µM (retest, dose inferred, filed as 0.5)
[18] = at 50.0 µM (retest, dose inferred, filed as 5.0)

Measured: growth inhibition

c1ccc2c(c1)C(=NCCCN1CCCCCC1)c1cccn1-2
active: [1]; at 100.0 µM 97% | [2]; at 100.0 µM 93% | [4]; at 100.0 µM 97% | [5]; at 50.0 µM 78.2% | [5]; at 100.0 µM 97% | [6]; at 100.0 µM 98% | [7]; at 50.0 µM 84.5% | [8]; at 100.0 µM 93% | [10]; at 50.0 µM 94.9% | [10]; at 100.0 µM 97% | [11]; at 100.0 µM 96% | [12]; at 100.0 µM 96% | [13]; at 100.0 µM 96%
inactive: [1]; at 1.2 µM -3% | [1]; at 3.7 µM -5% | [1]; at 11.0 µM -5% | [1]; at 33.0 µM -6% | [2]; at 1.2 µM -2% | [2]; at 3.7 µM -1% | [2]; at 11.0 µM 2% | [2]; at 33.0 µM -1% | [3]; at 1.2 µM -3% | [3]; at 3.7 µM -4% | [3]; at 11.0 µM -4% | [3]; at 33.0 µM 3% | [3]; at 100.0 µM 63% | [4]; at 1.2 µM -4% | [4]; at 3.7 µM -1% | [4]; at 11.0 µM -1% | [4]; at 33.0 µM 3% | [5]; at 1.2 µM -3% | [5]; at 3.7 µM -8% | [5]; [17] -3% | [5]; at 11.0 µM -9% | [5]; at 33.0 µM -6% | [5]; [18] -6% | [6]; at 1.2 µM -3% | [6]; at 3.7 µM 1% | [6]; [17] 0% | [6]; at 11.0 µM 4% | [6]; at 33.0 µM 0% | [6]; [18] -3% | [6]; at 50.0 µM 68.2% | [7]; [17] 2% | [7]; [18] -7% | [8]; at 1.2 µM -10% | [8]; at 3.7 µM -15% | [8]; at 11.0 µM -23% | [8]; at 33.0 µM -18% | [9]; [17] -7% | [9]; [18] -5% | [9]; at 50.0 µM 61.4% | [10]; at 1.2 µM 0% | [10]; at 3.7 µM -4% | [10]; [17] 6% | [10]; at 11.0 µM 0% | [10]; at 33.0 µM 10% | [10]; [18] -3% | [11]; at 1.2 µM -2% | [11]; at 3.7 µM -4% | [11]; at 11.0 µM -2% | [11]; at 33.0 µM -3% | [12]; at 1.2 µM -2% | [12]; at 3.7 µM -2% | [12]; at 11.0 µM 0% | [12]; at 33.0 µM 4% | [13]; at 1.2 µM -4% | [13]; at 3.7 µM -2% | [13]; at 11.0 µM -1% | [13]; at 33.0 µM 4%

O=C1OC(=O)C2CCCC3CCCC1C32 (stereo unspecified)
inactive: [1]; at 1.2 µM 23% | [1]; at 3.7 µM 67% | [2]; at 1.2 µM 7% | [2]; at 3.7 µM 51% | [3]; at 1.2 µM 42% | [3]; at 3.7 µM 54% | [4]; at 1.2 µM 34% | [4]; at 3.7 µM 48% | [5]; at 1.2 µM 17% | [5]; at 3.7 µM 68% | [5]; [17] -10% | [5]; at 50.0 µM 39% | [6]; at 1.2 µM 39% | [6]; at 3.7 µM 33% | [6]; [17] -8% | [6]; at 50.0 µM 36.8% | [14]; at 1.2 µM 17% | [14]; at 3.7 µM 28% | [14]; at 11.0 µM 47% | [7]; [17] -21% | [7]; [18] 10% | [7]; at 50.0 µM 55.1% | [9]; [17] 15% | [9]; at 50.0 µM 20.8% | [10]; at 1.2 µM 28% | [10]; at 3.7 µM 66% | [10]; [17] 53% | [12]; at 1.2 µM 44% | [12]; at 3.7 µM 64% | [15]; [17] 31% | [15]; at 50.0 µM 26.9%
active: [1]; at 11.0 µM 85% | [1]; at 33.0 µM 90% | [1]; at 100.0 µM 97% | [2]; at 11.0 µM 83% | [2]; at 33.0 µM 90% | [2]; at 100.0 µM 97% | [3]; at 11.0 µM 75% | [3]; at 33.0 µM 90% | [3]; at 100.0 µM 95% | [4]; at 11.0 µM 82% | [4]; at 33.0 µM 87% | [4]; at 100.0 µM 96% | [5]; at 11.0 µM 93% | [5]; at 33.0 µM 96% | [5]; [18] 97% | [5]; at 100.0 µM 96% | [6]; at 11.0 µM 71% | [6]; at 33.0 µM 95% | [6]; [18] 99% | [6]; at 100.0 µM 97% | [14]; at 33.0 µM 87% | [14]; at 100.0 µM 94% | [9]; [18] 98% | [10]; at 11.0 µM 93% | [10]; at 33.0 µM 96% | [10]; [18] 99% | [10]; at 50.0 µM 71.5% | [10]; at 100.0 µM 97% | [12]; at 11.0 µM 93% | [12]; at 33.0 µM 96% | [12]; at 100.0 µM 97% | [15]; [18] 98%

N#CN=Nc1cc(Cl)c(N=NC#N)cc1Cl
inactive: [1]; at 1.2 µM -27% | [1]; at 3.7 µM -19% | [1]; at 11.0 µM -18% | [1]; at 33.0 µM 2% | [1]; at 100.0 µM 68% | [2]; at 1.2 µM -6% | [2]; at 3.7 µM -5% | [2]; at 11.0 µM -6% | [2]; at 33.0 µM -3% | [2]; at 100.0 µM 47% | [3]; at 1.2 µM -4% | [3]; at 3.7 µM -3% | [3]; at 11.0 µM 6% | [3]; at 33.0 µM 31% | [4]; at 1.2 µM -10% | [4]; at 3.7 µM -6% | [4]; at 11.0 µM -6% | [4]; at 33.0 µM 28% | [5]; at 1.2 µM -15% | [5]; at 3.7 µM -8% | [5]; [17] -22% | [5]; at 11.0 µM -7% | [5]; at 33.0 µM 3% | [5]; [18] 64% | [5]; at 100.0 µM 55% | [6]; at 1.2 µM -14% | [6]; at 3.7 µM -17% | [6]; [17] 12% | [6]; at 11.0 µM -18% | [6]; at 33.0 µM -3% | [6]; at 50.0 µM 46% | [14]; at 1.2 µM 1% | [14]; at 3.7 µM 4% | [14]; at 11.0 µM 11% | [14]; at 33.0 µM 32% | [7]; [17] -5% | [7]; [18] -4% | [7]; at 50.0 µM 60.2% | [9]; [17] 33% | [9]; [18] 55% | [9]; at 50.0 µM 20.6% | [10]; at 1.2 µM -19% | [10]; at 3.7 µM 2% | [10]; [17] -1% | [10]; at 11.0 µM -7% | [10]; at 33.0 µM 25% | [10]; at 50.0 µM 43.8% | [11]; at 1.2 µM 2% | [11]; at 3.7 µM 1% | [11]; at 11.0 µM 0% | [11]; at 33.0 µM 3% | [11]; at 100.0 µM 30% | [12]; at 1.2 µM 22% | [12]; at 3.7 µM 10% | [12]; at 11.0 µM 12% | [12]; at 33.0 µM 29% | [13]; at 1.2 µM -25% | [13]; at 3.7 µM -15% | [13]; at 11.0 µM -13% | [13]; at 33.0 µM 13% | [15]; [17] -10% | [15]; at 50.0 µM 38.2% | [16]; at 1.2 µM -8% | [16]; at 3.7 µM -16% | [16]; at 11.0 µM -11% | [16]; at 33.0 µM 14%
active: [3]; at 100.0 µM 79% | [4]; at 100.0 µM 70% | [5]; at 50.0 µM 83.8% | [6]; [18] 87% | [6]; at 100.0 µM 78% | [14]; at 100.0 µM 85% | [10]; [18] 96% | [10]; at 100.0 µM 88% | [12]; at 100.0 µM 87% | [13]; at 100.0 µM 94% | [15]; [18] 98% | [16]; at 100.0 µM 82%
